This note sets out measurements from the supplement of paper PMC6555819.

This experiment relates to RARa:RXR (NR concentration 270 nM, RXRa partner concentration 90 nM). Description: PBM binding z-score (relative to random genomic background probes); higher = stronger binding; sequences stand for … in GC…GCGATTGACAGCGTAGAATGAAGG
In a few lines: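 Regression normalization was applied to scanned fluorescence from custom Agilent 4×180K protein-binding microarrays. Before scanning, arrays were incubated 1 h with ligand-free nuclear receptor dimers, and binding was detected with antibodies against each partner (one per run). Binding z-scores use the random background probes as reference.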
The sequence CCTAGTGGGCCATTCAGAGGTCATTGATCATATG had a PBM binding z-score of 4.89.
For the sequence TAGCCTAGGTCATGGTCCAGTATACCACGCGAAC, the PBM binding z-score came to 2.35.
For CAAACTAGGTCAAAGGTCTAAGTCGAGCCAACCA the value was 4.84.
As for CCTACTGGGCCATCAGGTCATAGATATCAACGTT, the figure is 1.87; as for TCTATTAGTTGGTTAGGGCAACCGAAACAGCGGA, 0.342.
On to CGTCCAAGGTTAGCAGGTCAGTGAAAGCGACGTG, for which the PBM binding z-score was 2.01.
GGTGCTAGGTCAGGTTGGTCAGCTAACGGGTACG: the PBM binding z-score amounted to 1.2.
For TTACCAAGGTGGGCTGAGGTCGTTGATCCAACTC the value was 1.14; for CAAACTAGGTCAAAGGTCATAGTCGAGCCAACCA, 8.82.
As for GCTGTTAGTTGAAAGGGCAACCGAATGATTCTCG, the PBM binding z-score turned out to be 1.48.
In turn, CGAACTAGGTCAGCCAGGACAGTGAATACATTGA came in with a PBM binding z-score of 0.595.
Sequence CCTACTGGGCCATCAGGTCATGGATATCAACGTT returned a PBM binding z-score of 2.45.
For GGAACGAGGGCATTCGAGTTGATGGCATGGCGAT the value was 0.115.
Sequence TAGCCTTGGTCAGATCGGGCCAGTATACGCTATA yielded a PBM binding z-score of -0.611.
For AGAATGAGGTTAAGATCAGGGACACAGAATACAT the value was 2.14; for AGTCAAAGTTCACTAGGTGACGTAAGATTCAGCT, 3.34; for GCTGCTAGGTCAACTGATGGTCAGTTAAAGCTCG, 2.6.
For GGCACGAGGGCATTCGAGTTGATAGCATGGCGAT the value was 0.606; for ACTCGGAGGACAAAGGTCAGAGCAACGCCAGTGA, 5.03; for ACTCGGAGAACAAAGGTCAGAGCTACGCCAGTGA, 3.89.
For TAGCCTAGGTCATGGGCCCGTATACCACGCGAAC the value was 2.86; for ATATGTAGATTAAGGGTCATTCAGGTTGGTTCGC, 4.45; for CGTCAAAGTTCAACCAAGGTAACGTAAAGCACGC, 4.39.
Turning to GATACAGGGTCAGTTAGAGGCCAGAGTATGGAAA, the PBM binding z-score came out at 3.86.
For ACATGTAGGTTAGCTGGGGTCATTCAGACTAGGC the value was 6.23; for TCTATTAGTTGATTAGGGCAAACGAAACAGCGGA, 0.325.
For AGTCAAAGTTCAGGACGAGGTAACCTAAAGCACG, the PBM binding z-score was determined as 2.96.
As for CGTCCAAGGTCAGGGAGGTCAGTGAATGCCGAGT, the figure is 5.53; as for GCGACTGGGGCATCAGCAGGTTAACATAACTTAA, 0.486; as for CCTACTGGGCCAAGGTCATTGATCAGTCAAAGCA, 3.29.
For TAGCCTAGGTCATGCGGGCCAGTCTAGTGTCGGC the value was 2.48; for ATCGAAAGGTCGAAGGTGAGTTTACCCACCCGAA, 4.05; for GCAGACAGGTGAAACGTAGGTAACTCAGGGTGGC, 0.315.
As for TCATACAGGTGAAGGTAACTCAGGTACGCAGTCG, the figure is 1.31.
TAGCCTAGGTCATTCAGGGGCCAATATAGAAAGC had a PBM binding z-score of 4.05.
For CCTCACGGGTCAAGGTTATAGCACGGGTGGTACG the value was 3.73; for TCGAGTGGGTTAGTCGGGGCATTCAGCCAACATA, 0.255.
For CAAACTAGGCCAAAGGTCAAAGTCGAGCCAACCA the value was 6.35.
As for CAAACTAGGGCACCGGAAGGTCAAAGTCCGCATG, the figure is 4.68.
Sequence CTCGAAATGTCGGTTGAGGTGAGTATACGGATAA gave a PBM binding z-score of 0.341.
